Assay results taken from PubChem BioAssay (NCATS).
“And” between values parts separate entries of the source, which are not always exact repeats. Equal values may be shown once. Results filed as inconclusive are left out. The source made the active and inactive calls. Calls come from the whole dose curve; as a rule, active = well fitted inhibition curve with a large enough effect; inconclusive = small, poorly fitted or top-dose-only effect; inactive = flat fitted curve, though single readings scatter.
% is set by controls: 0 for no effect and ±100 for the full control effect; potency is the fitted concentration of half-maximal effect.

These molecules were tested on KB-3-1 (assay: Cytotoxic Profiling of Annotated Libraries Using Quantitative High-Throughput Screening (AID 1296008; note: nearly all actives have a fitted effect of over 60% in size)). Conditions: Five cell lines viability, CellTiter-Glo ATP luminescence, 48-72 h; max response: stronger effect = lower value.
Text: Cell-based phenotypic screening is a commonly used approach to discover biological pathways, novel drug targets, chemical probes and high-quality hit-to-lead molecules. Many hits identified from high-throughput screening campaign are ruled out through a series of follow-up potency, selectivity/specificity, and cytotoxicity assays. Prioritization of molecules with little or no cytotoxicity for a more in-depth downstream evaluation influence the future direction of projects, so cytotoxicity profiling of the screening libraries at early stage is essential for increasing the likelihood of candidate success. […] For the annotated library, we also examined the primary targets and mechanistic pathways regularly associated with cell death. To our knowledge, this is the first study to use high-throughput screening to profile large libraries for cytotoxicity assessment in both normal and cancer cell lines. In summary, the results generated here constitutes a valuable resource for the scientific community and provides insight on identifying cytotoxic compounds with particular mechanisms of action, and prioritizing compounds with suitable cytotoxicity profile for further evaluation.
A pintool (Kalypsys) was used to transfer 23 nL of compound solution to the 1536-well assay plates. After 48 or 72 hr incubation at 37 degree Celsius, 5% CO2 and 95% humidity, 2.5 uL of CellTiter-Glo (Promega) was dispensed into each well using a dispenser (Aspect Automation, St. Paul, MN) with solenoid valves (Lee Valves, Westbrook CT). Plates were left at room temperature for 10 min before imaging the ATP-coupled luminescence using a ViewLux microplate imager (PerkinElmer, Waltham, MA).
For O=Cc1ccccc1, the max response was -11.1% (inactive) and 0.83% (inactive).
CN(Cc1cccc(-c2ccncc2)c1)C(=O)Oc1ccc(-c2ccc(C(N)=O)cc2)cc1 was tested, and the max response was 1.21% (inactive).
In the case of CO[C@H]1C[C@H](O[C@H]2CC[C@]3(CO)[C@H]4CC[C@]5(C)[C@@H](C6=CC(=O)OC6)CC[C@]5(O)[C@@H]4CC[C@]3(O)C2)O[C@H](C)[C@H]1O, the Potency is reported as 224 nM (active).
In the case of C=CCN1CC[C@]23c4c5ccc(O)c4O[C@H]2[C@@H](O)CC[C@@]3(O)[C@H]1C5, the max response is reported as 3.34% (inactive).
In the case of CNc1ccc2oc(C[C@H]3O[C@@]4(CC[C@H]3C)O[C@H](C(C)C(=O)c3ccc[nH]3)[C@H](C)C[C@H]4C)nc2c1C(=O)O (stereo not given in full), the Potency is reported as 2310 nM (active).
With COC1CC(O[C@H]2CC[C@]3(C=O)C4CC[C@]5(C)[C@@H](C6=CC(=O)OC6)CC[C@]5(O)[C@@H]4CC[C@@H]3C2)OC(C)C1O[C@@H]1O[C@H](CO)[C@@H](O[C@@H]2O[C@H](CO)[C@@H](O)[C@H](O)[C@H]2O)[C@H](O)[C@H]1O (stereo not given in full) the Potency was 174 nM (active).
In the case of Cc1ccccc1C1=CCN(C)CC1, the max response is reported as 6.53% (inactive).
In the case of NNC(=O)c1nn(Cc2ccc(Cl)cc2Cl)c2ccccc12, the max response is reported as -14.6% (inactive).
For C[C@H]1C/C=C/[C@H]2[C@@H]3O[C@]3(C)[C@@H](C)[C@H]3[C@H](Cc4ccccc4)NC(=O)[C@]32OC(=O)O/C=C/[C@@](C)(O)C1=O, the Potency was 563 nM (active).
With N#CC(O[C@@H]1O[C@H](CO)[C@@H](O)[C@H](O)[C@H]1O)c1ccccc1 (stereo not given in full) the max response was 0.785% (inactive).
With C[C@@H]1[C@@H]2Cc3ccc(O)cc3[C@@]1(C)CCN2CCc1ccccc1 the max response was -19% (inactive).
CO/C1=C\C(C)=C\[C@@H](C)[C@@H](O)[C@@H](C)C/C(C)=C/C=C/[C@H](OC)[C@@H]([C@@H](C)[C@@H](O)[C@H](C)[C@@]2(O)C[C@@H](O)[C@H](C)[C@@H](C(C)C)O2)OC1=O was tested, and the Potency was 61.1 nM (active).
For C[C@H]1O[C@@H](O[C@H]2CC[C@]3(CO)C4CC[C@]5(C)[C@@H](C6=CC(=O)OC6)CC[C@]5(O)[C@@H]4CC[C@H]3C2)[C@H](O)[C@H](O)[C@@H]1O[C@@H]1O[C@H](CO)[C@@H](O)[C@H](O)[C@H]1O (stereo not given in full), the Potency was 1930 nM (active).
With CCCSc1cc(OC)c(CCN)cc1OC the Potency was 17800 nM (active).
In the case of Clc1ccc([C@@H]2C[C@H]3CC[C@@H]2N3)cn1, the max response is reported as -6.98% (inactive).
N#Cc1ccccc1-c1cc(-c2ccccn2)cn(-c2ccccc2)c1=O was tested, and the max response was -4.86% (inactive).
With C/C=C(\C)C(=O)OC1C2C3(C)CCC(OC4CC(OC)C(OC5OC(C)C(O)C(OC)C5O)C(C)O4)CC3CCC23OC32CCC(C(C)=O)C2(C)C1OC(=O)/C(C)=C/C (stereo not given) the max response was -21.8% (inactive).
CNC(C)Cc1ccccc1 (stereo not given) was tested, and the max response was -8.49% (inactive).
In the case of O=P1(N(CCCl)CCCl)NC(OO)CCO1 (stereo not given), the max response is reported as 2.7% (inactive).
For Cc1cccc(NC(=O)N[C@H]2CN(C)c3ccccc3C(c3ccccc3)=N2)c1, the max response was 6.39% (inactive).
For C=C1C[C@]2(O)[C@@]3(C)CCC(=O)C(C)(C)C3=C(O)C(=O)[C@@]2(C)[C@@H]2C(=O)O[C@@](C)(C(=O)OC)C(=O)[C@@]12C, the max response was 1.74% (inactive).
CC[C@H](C)[C@H](NC(=O)[C@H]1CCCCN1C)C(=O)N(COC(=O)CC(C)C)[C@H](C[C@@H](OC(C)=O)c1nc(C(=O)N[C@@H](Cc2ccc(O)cc2)C[C@H](C)C(=O)O)cs1)C(C)C was tested, and the Potency was 0.8 nM (active).
For CC1=CC2/C=C(\C)CCCC(O)/C=C/C(=O)OC23C(=O)NC(CC(C)C)C3C1C (stereo not given), the outcome was “inactive”.
In the case of COc1cc(O)c2c(c1)/C=C/C[C@@H](O)[C@@H](O)C(=O)CCC[C@H](C)OC2=O, the max response is reported as 5.8% (inactive).
C=C1CC[C@H]2[C@@H](/C=C(\C)C(=O)[C@@]3(OC(C)=O)C[C@H](C)[C@H](OC(=O)c4ccccc4)[C@@H]3[C@H]1OC(C)=O)C2(C)C was tested, and the max response was 4.96% (inactive).
CC(C)=CCN1CC[C@]2(C)c3cc(O)ccc3C[C@H]1[C@H]2C was tested, and the max response was -17.1% (inactive).
C[C@@H]1O[C@@H](O[C@H]2CC[C@@]3(C)C(CC[C@@H]4C3CC[C@]3(C)[C@@H](C5=CC(=O)OC5)CC[C@]43O)C2)[C@H](O)[C@H](O)[C@H]1O (stereo not given in full) was tested, and the Potency was 796 nM (active).
With CC[C@H](O)[C@@H](C)[C@H]1O[C@@H]1C[C@H](C)/C=C/C=C(\C)[C@H]1OC(=O)C[C@H](O)CC[C@@](C)(O)[C@@H](OC(C)=O)/C=C/[C@@H]1C the Potency was 5.2 nM (active).
In the case of CC1=CC(=O)[C@@H](O)[C@@]2(C)C1C[C@H]1OC(=O)[C@H](O)[C@@]3(O)[C@@H](C)[C@@H](O)[C@H](O)C2[C@@]13C (stereo not given in full), the Potency is reported as 6400 nM (active).
In the case of C[C@@H]1C[C@@H](O)[C@]2(O)O[C@@H]3C[C@@]4(C=O)C(CC[C@@H]5C4CC[C@]4(C)[C@@](O)(C6=CC(=O)OC6)CC[C@]54O)C[C@H]3OC2O1 (stereo not given in full), the Potency is reported as 2240 nM (active).
For O=C(C[C@@H]1NCCC[C@H]1O)Cn1cnc2ccccc2c1=O, the Potency was 259 nM (active).
For C[C@]12CCC(=O)C=C1CC[C@@H]1[C@@H]2[C@@H](O)C[C@]2(C)C(=O)CC[C@@H]12, the max response was 6.55% (inactive).
With C/C=C(\C)C(=O)OC1CC2C(CC=C3CC(OC4CC(OC)C(OC5CC(OC)C(OC6CC(OC)C(OC7CC(OC)C(O)C(C)O7)C(C)O6)C(C)O5)C(C)O4)CCC32C)C2(O)CCC(C(C)=O)C12C (stereo not given) the outcome was “inactive”.
With CN1CCN(c2nc3ccccc3nc2Cl)CC1 the outcome was “inactive”.
In the case of Cc1cccc(NC(=O)c2ccc(C(F)(F)F)cc2C(=O)O)n1, the outcome is reported as “inactive”.
In the case of CC(=O)OC[C@]12[C@H](OC(C)=O)C(=O)[C@@H]3[C@@H](O)[C@@]14O[C@@]3(C)COC(=O)c1cccnc1[C@@H](C)[C@H](C)C(=O)O[C@@H]([C@H](OC(C)=O)[C@@H]2OC(C)=O)[C@]4(C)O, the max response is reported as 7.87% (inactive).
CN1C2CCC1CC(OC(=O)N1Cc3ccccc3NC1=O)C2 (stereo not given) was tested, and the max response was -1.51% (inactive).
C/C=C(\C)C(=O)O[C@@H]1[C@@H](C)[C@]2(O)C3C=C(C)C(=O)[C@@]3(O)CC(CO)=C[C@H]2C2C(C)(C)[C@@]21OC(=O)C(C)CC (stereo not given in full) was tested, and the outcome was “inactive”.
With CCC(C)(O)C1(C(=O)O)COC(=O)C1 (stereo not given) the outcome was “inactive”.
O=S(=O)(c1ccccc1F)N1CCOc2c(N3CCNCC3)cccc21 was tested, and the outcome was “inactive”.
